Source: PubChem BioAssay
TRHR agonist-1: agonists of human TRH receptor. TRHR cells, calcium flux fluo-8, FDSS agonist mode. 360,000 tested, 0.18% active. activation, % at 2 µM. P34981. AID 493084; in the data active = activation above about 30%; also: 0% is about no effect
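In this calcium-flux screen, cells bearing human TRHR are dye-loaded with fluo-8, baselined for 10 cycles, then exposed to library compounds; positive kinetic calcium responses during the agonist phase mark hits, with TRH as control.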
TRHR enhancer-1: TRH receptor (human) allosteric enhancement. P34981. enhancement, % at 2 µM. TRHR cells, fluo-8 calcium fluorescence, EC20 TRH enhancement. 360,000 tested, 0.66% active; in the data active = enhancement above about 30%; also: 0% is about no effect
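TRHR-expressing cells loaded with fluo-8 calcium dye were read kinetically (ex 480/em 530) during compound addition, then stimulated with an EC20 of TRH (10 nM final). Enhancement of the Gq-mediated intracellular calcium response was scored.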
D1 potentiator: potentiators of human D1 dopamine receptor | 360,000 tested, 0.036% active | potentiation, % at 10 µM | HEK293 TREx D1 cells, calcium flux, dopamine EC20 potentiation | AID 504651; in the data active = potentiation above about 30%; also: 0% is about no effect
Target sequence (P21728 whole entry, looked up): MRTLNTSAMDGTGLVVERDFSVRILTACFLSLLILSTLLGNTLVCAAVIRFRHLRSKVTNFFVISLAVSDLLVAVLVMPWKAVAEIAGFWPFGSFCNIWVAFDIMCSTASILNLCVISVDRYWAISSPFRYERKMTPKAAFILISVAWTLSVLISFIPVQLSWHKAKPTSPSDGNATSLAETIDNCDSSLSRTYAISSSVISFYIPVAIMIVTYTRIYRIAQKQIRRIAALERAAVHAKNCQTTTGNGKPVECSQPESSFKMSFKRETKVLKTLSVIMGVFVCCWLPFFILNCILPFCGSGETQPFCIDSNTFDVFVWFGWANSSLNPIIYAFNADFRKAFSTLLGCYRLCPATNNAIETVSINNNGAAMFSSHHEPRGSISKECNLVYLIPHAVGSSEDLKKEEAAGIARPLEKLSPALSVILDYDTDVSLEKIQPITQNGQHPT
D1 ag: activates the human D1 dopamine receptor; 360,000 tested, 1% active; P21728; activation, % at 2 µM; HEK293 T-REx D1 cells, calcium flux, agonist mode; in the data active = activation above about 30%; also: 0% is about no effect
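Inducible HEK293 T-REx D1 cells, force-coupled to calcium signalling, were plated at 4000 cells/well with tetracycline and held overnight at 30 C. After no-wash calcium dye loading, compound-evoked calcium rise over 180 s flagged agonists.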
D1 antag: human D1 dopamine receptor antagonism; P21728; HEK293 TREx D1 cells, calcium flux, dopamine EC80; hits give low values; activity change, negative = inhibition, % at 10 µM; 360,000 tested, 3.2% active; AID 504652; in the data active = activity change below about -30%; also: % is scaled to controls: 0 for no effect and ±100 for the full control effect
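Calcium flux readout: force-coupled, inducible Hek293 Trex D1 line, cells induced overnight at 30 C with tetracycline, dye-loaded 30–90 min at RT. Antagonism scored against EC80 dopamine challenge given 180 s after compound.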
TRHR enhancer-2: human TRH receptor allosteric enhancement confirmation; activity change, negative = inhibition, % at 46.1 µM; TRH receptor cell assay, enhancer confirmation qHTS; 970 tested, under 10 active; shares compounds with TRHR enhancer-1;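 also: compound effect scored on response to added TRH at EC20 of 10 nM; 0% is about no effect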
TRHR agonist-2: human TRH receptor agonism confirmation; shares compounds with TRHR enhancer-1; TRHR-expressing cells, agonist activation read-out; Potency, µM (titrated, usually from 46.1 µM), inactives show at the top dose activation, most hits filed as activators; 970 tested, 8% active; AID 493078; also: potency is read from the fitted curve at half-maximal effect; 0% is about no effect; nearly all actives have a fitted effect of over 75% in size
An asterisk follows results filed as active; ? = inconclusive; nt = not tested or not shown. A selection: hits, their analogues and other compounds. The true share with any hit is near 4.7%. Unless noted, calls follow the shape of the dose curve; as a rule, active = well fitted curve in the direction sought with a large enough effect; inconclusive = small, poorly fitted or top-dose-only effect, or another doubt; inactive = no such curve, though single readings can be large; an effect the other way counts as inactive or inconclusive.

SMILES	TRHR agonist-1	TRHR enhancer-1	D1 potentiator	D1 ag	D1 antag	TRHR enhancer-2	TRHR agonist-2
CCOc1ccccc1Nc1ccc2cc(S(=O)(=O)N3CCCCC3)ccc2n1	0	-4	-7	2	12	nt	nt
Cc1cccc(OCC(=O)Nc2nnc(S(=O)(=O)N3CCc4ccccc43)s2)c1	-2	9	6	2	1	nt	nt
Cc1c(Nc2nc(-c3cccc([N+](=O)[O-])c3)cs2)c(=O)n(-c2ccccc2)n1C	0	48*	-3	0	2	-1	1%
COc1ccc(NC(=O)c2nnn(Cc3ccccc3C)c2N)c(OC)c1	1	6	1	5	0	nt	nt
Cc1ccc(C)c(OCC(=O)Nc2ccc3c(c2)OCO3)c1	0	11	-6	7	1	nt	nt
O=C(Cc1cccs1)N=Nc1c(O)[nH]c2ccccc12	-2	43*	-7	0	-9	-4	4%
COc1ccc2c(C)c(C(=O)N3CCN(Cc4ccccc4)CC3)oc2c1	0	70*	0	2	-4	?	0%
Cc1cc(C)c(NC(=O)c2sc3nc(C)cc(C)c3c2NC(=O)c2ccccc2)c(C)c1	-1	-1	0	-1	5	nt	nt
O=C(CN1CCN(CC(=O)Nc2ccccc2F)CC1)Nc1ccc(Cl)c(C(F)(F)F)c1	1	3	-3	15	-14	nt	nt
CC(C)CCNC(=O)NC(=O)CSc1ccc(S(=O)(=O)N2CCOCC2)cn1	-1	63*	4	0	14	13	-1%
CCOc1ccc(NC(C)C(=O)N/N=C/c2cccs2)cc1 (stereo not given)	0	50*	-3	2	-11	-5	1%
CCc1cc(-c2n[nH]c(C)c2-c2nc(C)cs2)c(O)cc1OC	1	45*	-1	4	0	?	2%
CCCCn1c(N)c(N(C(=O)CSc2nnnn2-c2ccccc2C)C2CCCC2)c(=O)[nH]c1=O	0	-8	0	3	7	nt	nt
Fc1ccc(CNc2ncccn2)cc1	-1	42*	9	-1	-13	2	-1%
CCc1nc(SCC(=O)N2CCOCC2)c2c(=O)n(C)c(=O)n(C)c2n1	-2	5	0	4	-4	nt	nt
COc1cc2[nH]c(C(=O)N3CCc4ccccc4C3)cc2c(OC)c1OC	0	9	-3	1	1	nt	nt
CCN1/C(=C/C(C)=O)Sc2ccc(OC)cc21	-1	1	-1	0	13	nt	nt
NCCSc1c(-c2ccc(F)cc2)[nH]c2ccccc12	4	45*	-5	18	-4	2	?
O=C(Nc1ccc(Br)cc1)C1CCCN1S(=O)(=O)c1ccc(F)cc1 (stereo not given)	-1	-9	-3	4	-14	nt	nt
Cc1noc(-c2ccc(-c3noc(-c4cccc(F)c4)n3)cc2)n1	1	3	0	0	4	nt	nt
CCN(CC)c1ccc2cc(NC(=O)CCC(=O)O)c(=O)oc2c1	26	5	-4	56*	6	10	21µM*
COc1cc(NC(=O)[C@@H](NC(=O)N2CCn3c2nc2ccccc23)C(C)C)cc(OC)c1	0	43*	10	-1	22	1	2%
CCc1cc(=O)[nH]c(SCc2ccc(C)cc2)n1	0	54*	-5	2	22	-1	-1%
CCCN(CCC)S(=O)(=O)c1ccc2c(c1)N(CC(=O)NC(C)c1ccccc1)C(=O)CS2 (stereo not given)	-1	-8	1	1	7	nt	nt
COc1ccc(C(CC(=O)Nc2ccc(OC)c(OC)c2)N2Cc3ccccc3C2=O)cc1 (stereo not given)	0	5	-6	0	-4	nt	nt
SMILES	TRHR agonist-1	TRHR enhancer-1	D1 potentiator	D1 ag	D1 antag	TRHR enhancer-2	TRHR agonist-2
COc1ccc(CNCC(O)COc2ccc(C)cc2[N+](=O)[O-])cc1 (stereo not given)	34*	2	-14	22	-10	4	2%
O=c1c(S(=O)(=O)c2ccccc2)cn(Cc2ccc(F)cc2)c2cc(N3CCCC3)c(F)cc12	0	77*	-4	-2	9	-8	-1%
COc1ccc(-c2cc(C(F)F)n3ncc(C(=O)Nc4c(C)n(C)n(-c5ccccc5)c4=O)c3n2)cc1	-2	-3	-3	3	-13	nt	nt
CCCCCc1ccc(OCCCC[n+]2ccc(C)cc2)c(CCCCC)c1	35*	-11	20	202*	-12	-13	?
CCCCN(Cc1cc2ccccc2[nH]c1=O)C(=O)c1cccc(Cl)c1	-1	-5	0	0	-14	nt	nt
CCCn1c(N)c(C(=O)CSc2nncs2)c(=O)[nH]c1=O	0	41*	nt	4	-13	0	-1%
CC1CCN(c2ccc(-c3cccc(NS(=O)(=O)c4cccs4)c3)nn2)CC1	-1	-4	2	8	-20	nt	nt
COc1ccc(N(C)C(=O)c2cn(C3CCCCC3)c(=O)c3c2c2ccccc2n3C)cc1	-1	-10	0	11	2	nt	nt
C=C(C)c1cccc(C(C)(C)NC(=O)N2CCN(C)CC2)c1	0	-3	-3	1	1	nt	nt
COc1ccc2oc(=O)c(C(=O)NC3CCCCCC3)cc2c1	0	51*	0	0	5	-2	-1%
O=C(CSc1ccc(-c2cccnc2)nn1)N1CCCc2ccccc21	0	41*	-4	-2	9	-7	0%
Cc1ccc(Cn2c(CCNC(=O)c3cccc(C)c3)nc3ccccc32)cc1	-3	-13	2	16	-10	nt	nt
O=C(CSc1ncc(-c2ccc(F)cc2)n1Cc1ccco1)Nc1nccs1	3	-6	-4	20	6	nt	nt
CC(=O)Nc1ccc(S(=O)(=O)NCCS(=O)(=O)N2CCN(c3ccccc3F)CC2)cc1	0	-7	1	9	17	nt	nt
CCCCn1nnnc1SCC(=O)NNC(=O)C1CCCCC1	-1	42*	-2	2	-6	-4	1%
Cc1ccc(Cc2cnc(NC(=O)c3ccco3)s2)cc1	2	11	-2	2	nt	nt	nt
COc1ccc(CN2CCC(C(=O)Nc3ccc(Oc4ccccc4)nc3)CC2)cc1F	2	72*	-9	31*	-24	-2	?
COc1ccc(C(CNC(=O)CCNS(=O)(=O)c2ccc(Br)cc2)N2CCCC2)cc1 (stereo not given)	0	48*	-8	48*	-63*	-6	5%
CC(C)CC(=O)NC(=S)N1CCCCCC1	0	42*	-6	-2	8	?	0%
CCOc1ccccc1CNC(=O)c1ccc(-c2nc(CSc3ccc(C)cc3)c(C)o2)cc1	1	-1	-2	14	6	nt	nt
COc1ccc(-c2cc(C(=O)Nc3ccn(Cc4ccc(C)cc4)n3)no2)cc1OC	1	15	1	6	-12	nt	nt
